From PMC4552634, “A New Set of Chemical Starting Points with Plasmodium falciparum Transmission-Blocking Potential for Antimalarial Drug Discovery” (PLoS ONE, 2015)
The campaign covered roughly 13,000 compounds. About 3,200 (25%) showed an effect of 50% or more. Some of the results follow.

Each molecule was assayed on P. falciparum stage V gametocytes. Settings: 48 h, 5 µM; inhibitor.
Set-up: BacTiter-Glo ATP luminescence viability of purified stage V gametocytes in 384-well plates, per cent inhibition versus DMSO

SMILES	% Inhibition [%]
CN1CCC(N2CCN(Cc3ccc(-c4ccc(-c5nc6ccc(F)cc6[nH]5)s4)cc3)CC2)CC1 [TCMDC-133859]	93.67
O=[N+]([O-])c1ccc2nccnc2c1 [TCMDC-123943]	28.42
COc1cccc(NC(=O)Cn2c(C)c(C(=O)C(F)(F)F)c3ccccc32)c1 [TCMDC-123800]	60.17
CC(C)CCn1c(Sc2ccc(C#N)c([N+](=O)[O-])c2)nnc1-c1ccccc1Cl [TCMDC-135615]	17.65
Cc1cc(O)c2c(c1)OC(C)(C)C=C2C1=CCN(Cc2ccccc2)CC1 [TCMDC-131313]	-37.74
COc1cc(C(=O)NC2CC(C)(C)N(C)C(C)(C)C2)ccc1-c1nc2cc(Cl)c(Cl)cc2[nH]1 [TCMDC-139618]	89.66
COc1ccc(Nc2ncc3c(-c4cccc(NC(=O)Cc5cccc(O)c5)c4)c[nH]c3n2)cc1OC [TCMDC-135247]	-20.67
CC(C)(C)c1cc(C(=O)N2CCN(c3nccnc3C#N)CC2)n(Cc2ccccc2)n1 [TCMDC-134141]	-3.89
Cc1cccc2nc(-c3ccc(-c4ccc(CNCCCN5CCCC5=O)cc4)s3)[nH]c12.O=C(O)C(F)(F)F [TCMDC-132755]	11.61
CN(C)CCNCc1nc(-c2ccc3c(Nc4ccc(Oc5ccccc5)cc4)ccnc3c2)cs1 [TCMDC-138410]	95.14
COc1ccc2nccc([C@@H](O)CN3CCC(NS(=O)(=O)c4cc(Br)c(Br)s4)CC3)c2c1 [TCMDC-141306]	29.28
O=C(/C=C/c1ccc(Cl)c(Cl)c1)NCCCCCCN1CCCN(C(=O)Nc2cccc(Cl)c2)CC1 [TCMDC-135939]	-30.78
COc1ccc2c(N/N=C/c3cccc([N+](=O)[O-])c3)cc(C)nc2c1 [TCMDC-142089]	108
CCOc1cc(C(=O)NC2CC(C)(C)N(C)C(C)(C)C2)ccc1-c1nc2cc(Cl)c(Cl)cc2[nH]1 [TCMDC-140058]	24.71
Nc1ncnc2c1ncn2C(CO)Cc1ccc(O)cc1 (stereo not drawn) [TCMDC-137893]	-20.6
NC(=O)c1cc2nc(Nc3ccc(F)cc3)nc(Nc3ccc(S(N)(=O)=O)cc3)c2[nH]1 [TCMDC-137043]	-45.2
CCOC(=O)c1ccc(NCc2ccccn2)cc1 [TCMDC-123821]	-4.555
c1ccc(CNc2cc(-c3ccccn3)nc(-c3ccccn3)n2)cc1 [TCMDC-125421]	-1.689
CCCc1ccc(NC(=O)c2ccc(CN3CCCN(Cc4cccc(O)c4)CC3)cc2)cc1 [TCMDC-136421]	2.458
COc1ccc(-c2ccc(NC(=O)c3cccc(F)c3)cc2)cc1CN1CCCN(C)CC1 [TCMDC-132528]	79.48
COc1ccccc1CCNc1nc(C)cc(N[C@@H](Cc2ccccc2)C(=O)NCc2cccc(F)c2)n1 [TCMDC-134893]	92.55
NC(N)=NC(=O)Nc1cc(Cl)c(Br)c(Cl)c1 [TCMDC-137507]	-11.69

SMILES	% Inhibition [%]
Fc1ccc2[nH]c(-c3cccc(-c4ccc(CN5CCC(CCN6CCCCC6)CC5)cc4)c3)nc2c1 [TCMDC-133940]	104.4
CCc1cn2c3c(cc(C(=O)N[C@@H](Cc4ccccc4)[C@H](O)CNC4CCC4)cc13)N(C)S(=O)(=O)CC2 [TCMDC-135674]	32.1
CCOc1cc(C)c(C2CCN(CCCCNC(=O)c3ccc(NC(=O)c4ccc(Cl)cc4)cc3)CC2)cc1C [TCMDC-138282]	41.56
Cc1cccc2[nH]c(-c3cccc(-c4ccc(NC(=O)C(C)CN5CCOCC5)cc4)c3)nc12 (stereo not drawn) [TCMDC-137138]	85.59
CN1CCCN(c2ccnc3cc4c(cc23)N(C(=O)c2ccc(C(F)(F)F)cc2)CC4)CC1 [TCMDC-140243]	67.52
O=c1c2ccccc2[nH]c2cc(Cl)ccc12 [TCMDC-123989]	-7.86
O=C(Cn1c(SCc2cccc(F)c2F)cc(=O)c2ccccc21)N(CCc1cnc[nH]1)Cc1ccc(-c2ccc(C(F)(F)F)cc2)cc1 [TCMDC-141484]	44.33
O=C(Nc1cccc(C(F)(F)F)c1)NC1CCN(c2ccnc3ccccc23)CC1 [TCMDC-133586]	-4.951
COc1cc2c(cc1N(C(C)C)S(=O)(=O)c1sc3ccc(Cl)cc3c1C)CCNCC2 [TCMDC-141465]	91.42
CCCCCCOc1ccc(C(=O)NCCC2CCN(CCCCCNC(=O)C=Cc3ccc(Cl)c(Cl)c3)CC2)cc1 [TCMDC-139569]	13.58
Cc1noc(C)c1-c1cccc(CNCc2ccc(-c3cccc(-c4nc5cc(C(F)(F)F)ccc5[nH]4)c3)cc2)c1.O=C(O)C(F)(F)F [TCMDC-133051]	-9.881
COc1cc(CN2CCC(N3CCc4cc(NC(=O)c5cc(C)on5)ccc43)C2)ccc1F (stereo not drawn) [TCMDC-135084]	-32.41
CCN1CCN(Cc2c(O)ccc3c(=O)c(Oc4cc(C)cc(C)c4)c(C(F)(F)F)oc23)CC1 [TCMDC-125696]	11.78
NCc1cccc(-c2ccccc2CNC2CCN(Cc3ccccc3)CC2)c1 [TCMDC-140467]	102.5
COc1cc2nc(NCCc3ccccc3)nc(NCc3cc(C)no3)c2cc1OC [TCMDC-135435]	96.72
O=C(Nc1cccc(CN2CCCN(Cc3ccc(O)cc3)CC2)c1)c1cccc(F)c1 [TCMDC-141816]	-13.75
O=C(O)C(F)(F)F.c1cncc(CCNCc2ccc(-c3ccc(-c4nc5ccccc5[nH]4)s3)cc2)c1 [TCMDC-132876]	-17.55
O=C(/C=C/c1ccc(Cl)c(Cl)c1)N(Cc1ccccc1)C1CCC(CN2CCC(c3c[nH]c4ccccc34)CC2)CC1 (stereo not drawn) [TCMDC-140359]	26.1
COc1ccc(CNC2CCN(C)CC2)cc1-c1ccc(S(=O)(=O)NCc2ccccc2)cc1 [TCMDC-132244]	110.3
O=[N+]([O-])c1cc2c(cc1C=NNc1nc(Nc3ccccc3)nc(Nc3ccccc3)n1)OCO2 [TCMDC-124249]	-0.02415
COc1ccc(OCCON)cc1 [TCMDC-123473]	14.77
COc1cccc(CN2CCCC(OC(c3ccc(F)cc3)c3ccc(F)cc3)C2)c1O (stereo not drawn) [TCMDC-136167]	-3.055

SMILES	% Inhibition [%]
CN(C)Cc1c(O)ccc2oc(Cc3ccccc3)cc12 [TCMDC-125816]	62.06
Cc1ccc(NC(=O)c2ccc(N3CCC(c4ccccc4C)CC3)nc2)cc1 [TCMDC-134594]	8.038
Cc1c(-c2cccc(CNCCc3ccc(Cl)cc3)c2)cnc(N)c1C [TCMDC-138274]	9.871
O=C(NCC(NCCCNc1cc(=O)c2ccccc2[nH]1)c1cc(Br)cc(Br)c1)C1=CCCC1 (stereo not drawn) [TCMDC-140317]	-52.55
CN1CCN(Cc2ccc(-c3ccc4c(Nc5cc(O)c(Cl)cc5F)ccnc4c3)o2)CC1 [TCMDC-138446]	74.65
Cc1cc(-c2ccc(NC(=O)N3CCc4cc(Br)c(N5CCN(C)CC5)cc43)cc2)cc(C)n1 [TCMDC-139279]	26.15
Cc1csc2nc(-c3ccccn3)nc(Nc3ccc4ncsc4c3)c12 [TCMDC-138923]	100.3
Cc1cccc(-c2c(C)nc(N)nc2N)c1 [TCMDC-138072]	4.683
CCc1c(CCNCCCCCNCCc2ccc(OC)c(OC)c2CC)ccc(OC)c1OC [TCMDC-132064]	110.1
CC(C)c1ccc(NC(=O)c2ccc(NCCCN(C)Cc3ccccc3)c([N+](=O)[O-])c2)cc1 [TCMDC-125687]	-12.67
Nc1ncc(-c2ccsc2)cc1-c1nc2ccccc2[nH]1 [TCMDC-133557]	13.31
Fc1ccc(-c2oc(C3CCN(CCc4ccc(-c5nc(=S)o[nH]5)cc4)CC3)nc2COCC(F)(F)F)cc1 [TCMDC-138124]	11.59
COc1cccc(CNC[C@@H](O)[C@H](Cc2ccccc2)NC(=O)c2cc(N3CCCC3=O)c3[nH]cc(C(C)C)c3c2)c1 [TCMDC-132584]	-12.1
CCCCCn1c(Sc2ccc(C#N)c([N+](=O)[O-])c2)nnc1-c1cccs1 [TCMDC-135585]	31.33
Cc1[nH]c(C)c(-c2ccc(C#Cc3ccc(F)cc3F)cc2)c(=O)c1Br [TCMDC-134692]	64.24
OC(CNCc1ccccc1Oc1ccccc1)c1cc(Br)cs1 (stereo not drawn) [TCMDC-141369]	34.47
Cc1nn(-c2cccc(Cl)c2)c2c1C(C(=O)c1ccc3c(c1)OCO3)CC(=O)N2 (stereo not drawn) [TCMDC-124734]	53.61
COc1cc(NCC(C)CNCc2cn(Cc3ccccc3)c3ccccc23)nc2ccccc12 (stereo not drawn) [TCMDC-140496]	91.67
O=C(Nc1ccnc(-c2cccnc2)n1)c1cc(C(F)(F)F)cc(C(F)(F)F)c1 [TCMDC-124516]	40.18
COc1ccc2c(c1)C(C)(CCCN(C)C)C(=O)N2C (stereo not drawn) [TCMDC-138945]	13.31
CCOc1cc(NC(=O)Nc2ccnc3ccccc23)cc(OC)c1 [TCMDC-139788]	14.31
O=C1C2C3SC(c4c3ccc3ccccc43)C2C(=O)N1c1ccccc1 (stereo not drawn) [TCMDC-123946]	-5.395
